This note sets out measurements from publication PMC9911399, “Two distinct binding modes provide the RNA-binding protein RbFox with extraordinary sequence specificity”.

B1: CGGUUCC (DNA:RNA)
RNA: GGGAGACCGGAAUUCAGAUUGUCCCGGUUCCUUAAAUCCCGUCGUAGCCACCA
DNA 1: CAATCTGAATTCCGGTCTCCC
DNA 2: TGGTGGCTACGACGGGATT
B2: UUUCGAG (DNA:RNA)
RNA: GGGAGACCGGAAUUCAGAUUGUCCUUUCGAGUUAAAUCCCGUCGUAGCCACCA
DNA 1: CAATCTGAATTCCGGTCTCCC
DNA 2: TGGTGGCTACGACGGGATT
B3: AUUAUUA (DNA:RNA)
RNA: B2 RNA with U25A, C28A, G29U, A30U, G31A
DNA 1: CAATCTGAATTCCGGTCTCCC
DNA 2: TGGTGGCTACGACGGGATT
B4: UUUUUAA (DNA:RNA)
RNA: B2 RNA with C28U, G29U, G31A
DNA 1: CAATCTGAATTCCGGTCTCCC
DNA 2: TGGTGGCTACGACGGGATT
B5: ACUUAAG (DNA:RNA)
RNA: B2 RNA with U25A, U26C, C28U, G29A
DNA 1: CAATCTGAATTCCGGTCTCCC
DNA 2: TGGTGGCTACGACGGGATT
B6: CCAGAGG (DNA:RNA)
RNA: B1 RNA with G26C, G27A, U28G, U29A, C30G, C31G
DNA 1: CAATCTGAATTCCGGTCTCCC
DNA 2: TGGTGGCTACGACGGGATT
B7: UCGAGAA (DNA:RNA)
RNA: B2 RNA with U26C, U27G, C28A, G31A
DNA 1: CAATCTGAATTCCGGTCTCCC
DNA 2: TGGTGGCTACGACGGGATT
B8: UUUCGCU (DNA:RNA)
RNA: B2 RNA with A30C, G31U
DNA 1: CAATCTGAATTCCGGTCTCCC
DNA 2: TGGTGGCTACGACGGGATT
B9: UUGAACC (DNA:RNA)
RNA: B1 RNA with C25U, G26U, U28A, U29A
DNA 1: CAATCTGAATTCCGGTCTCCC
DNA 2: TGGTGGCTACGACGGGATT
B10: CCGAACG (DNA:RNA)
RNA: B1 RNA with G26C, U28A, U29A, C31G
DNA 1: CAATCTGAATTCCGGTCTCCC
DNA 2: TGGTGGCTACGACGGGATT
B11: GGAACGU (DNA:RNA)
RNA: B1 RNA with C25G, G27A, U28A, U29C, C30G, C31U
DNA 1: CAATCTGAATTCCGGTCTCCC
DNA 2: TGGTGGCTACGACGGGATT
B12: UGGACGU (DNA:RNA)
RNA: B1 RNA with C25U, U28A, U29C, C30G, C31U
DNA 1: CAATCTGAATTCCGGTCTCCC
DNA 2: TGGTGGCTACGACGGGATT
B13: UUGAACG (DNA:RNA)
RNA: B2 RNA with U27G, C28A, G29A, A30C
DNA 1: CAATCTGAATTCCGGTCTCCC
DNA 2: TGGTGGCTACGACGGGATT
B14: CGGAACG (DNA:RNA)
RNA: B1 RNA with U28A, U29A, C31G
DNA 1: CAATCTGAATTCCGGTCTCCC
DNA 2: TGGTGGCTACGACGGGATT
B15: UGGACCG (DNA:RNA)
RNA: B1 RNA with C25U, U28A, U29C, C31G
DNA 1: CAATCTGAATTCCGGTCTCCC
DNA 2: TGGTGGCTACGACGGGATT
B16: UUAAACG (DNA:RNA)
RNA: B2 RNA with U27A, C28A, G29A, A30C
DNA 1: CAATCTGAATTCCGGTCTCCC
DNA 2: TGGTGGCTACGACGGGATT
B17: GUUAACG (DNA:RNA)
RNA: B2 RNA with U25G, C28A, G29A, A30C
DNA 1: CAATCTGAATTCCGGTCTCCC
DNA 2: TGGTGGCTACGACGGGATT
B18: GAACGUU (DNA:RNA)
RNA: B2 RNA with U25G, U26A, U27A, A30U, G31U
DNA 1: CAATCTGAATTCCGGTCTCCC
DNA 2: TGGTGGCTACGACGGGATT
B19: CGAACGU (DNA:RNA)
RNA: B1 RNA with G27A, U28A, U29C, C30G, C31U
DNA 1: CAATCTGAATTCCGGTCTCCC
DNA 2: TGGTGGCTACGACGGGATT
B20: UGGAACG (DNA:RNA)
RNA: B1 RNA with C25U, U28A, U29A, C31G
DNA 1: CAATCTGAATTCCGGTCTCCC
DNA 2: TGGTGGCTACGACGGGATT
B21: CGCUCCU (DNA:RNA)
RNA: B1 RNA with G27C, U29C, C31U
DNA 1: CAATCTGAATTCCGGTCTCCC
DNA 2: TGGTGGCTACGACGGGATT
B22: GGAGGUA (DNA:RNA)
RNA: B1 RNA with C25G, G27A, U28G, U29G, C30U, C31A
DNA 1: CAATCTGAATTCCGGTCTCCC
DNA 2: TGGTGGCTACGACGGGATT
B23: GGCCGUU (DNA:RNA)
RNA: B2 RNA with U25G, U26G, U27C, A30U, G31U
DNA 1: CAATCTGAATTCCGGTCTCCC
DNA 2: TGGTGGCTACGACGGGATT
B24: GUUUUCU (DNA:RNA)
RNA: B1 RNA with C25G, G26U, G27U, C31U
DNA 1: CAATCTGAATTCCGGTCTCCC
DNA 2: TGGTGGCTACGACGGGATT
B25: GAACGUG (DNA:RNA)
RNA: B2 RNA with U25G, U26A, U27A, A30U
DNA 1: CAATCTGAATTCCGGTCTCCC
DNA 2: TGGTGGCTACGACGGGATT
B26: AGAACGU (DNA:RNA)
RNA: B1 RNA with C25A, G27A, U28A, U29C, C30G, C31U
DNA 1: CAATCTGAATTCCGGTCTCCC
DNA 2: TGGTGGCTACGACGGGATT
B27: GAGAACG (DNA:RNA)
RNA: B1 RNA with C25G, G26A, U28A, U29A, C31G
DNA 1: CAATCTGAATTCCGGTCTCCC
DNA 2: TGGTGGCTACGACGGGATT
B28: AGGAACG (DNA:RNA)
RNA: B1 RNA with C25A, U28A, U29A, C31G
DNA 1: CAATCTGAATTCCGGTCTCCC
DNA 2: TGGTGGCTACGACGGGATT
B29: AGGACCG (DNA:RNA)
RNA: B1 RNA with C25A, U28A, U29C, C31G
DNA 1: CAATCTGAATTCCGGTCTCCC
DNA 2: TGGTGGCTACGACGGGATT
B30: GGGAACG (DNA:RNA)
RNA: B1 RNA with C25G, U28A, U29A, C31G
DNA 1: CAATCTGAATTCCGGTCTCCC
DNA 2: TGGTGGCTACGACGGGATT
B31: CAGAACG (DNA:RNA)
RNA: B1 RNA with G26A, U28A, U29A, C31G
DNA 1: CAATCTGAATTCCGGTCTCCC
DNA 2: TGGTGGCTACGACGGGATT
B32: GUGAACG (DNA:RNA)
RNA: B1 RNA with C25G, G26U, U28A, U29A, C31G
DNA 1: CAATCTGAATTCCGGTCTCCC
DNA 2: TGGTGGCTACGACGGGATT
B33: UGAACGU (DNA:RNA)
RNA: B1 RNA with C25U, G27A, U28A, U29C, C30G, C31U
DNA 1: CAATCTGAATTCCGGTCTCCC
DNA 2: TGGTGGCTACGACGGGATT

Numbering of substitutions follows the chain as printed; changes in the protein carry UniProt numbers. In all, about 16,000 sequences were measured (“ka relative to ugcaugu”: median about 0.096, highest 2% from about 0.35 on). Many of the other results were omitted from the sample, so the highest values are more common in it than they were.

This assay deals with T1, RBFOX1 RRM RbFoxmut (Fox-RRM*) (Homo sapiens, UniProt Q9NWB1 109-208, R118D;E147R;N151S;E152T).
T1 sequence: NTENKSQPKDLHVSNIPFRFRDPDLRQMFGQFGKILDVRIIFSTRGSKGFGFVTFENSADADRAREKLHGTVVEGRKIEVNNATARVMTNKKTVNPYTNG
The assay is described as follows: EMSA; HiTS-Eq, 1 nM pool, 10 min; buffer printed only for the single-RNA assays: 10 mM Tris pH 7.5, 150 mM NaCl, 3.4 mM EDTA, 0.001% NP-40, 30 C. Particulars: tags: His6 N-terminal (pET28a); label: 5' 32P. The method in brief: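 Relative association constants, normalised to the cognate motif, were derived by comparing read counts of each RNA species with those of the control reaction. The RNA sequenced was the free fraction, separated by 8% native PAGE after a 10 min equilibration in 50 µL of 1 nM 5′-radiolabelled RNA (7 randomized nucleotides) with increasing concentrations of purified wild-type or mutant RbFox RRM.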
As to B1, the binding signal is 0.104 KA relative to UGCAUGU.
The figure for B2 is 0.107 KA relative to UGCAUGU.
The figure for B3 is 0.154 KA relative to UGCAUGU.
The result for B4 reads 0.1 KA relative to UGCAUGU; that for B5, 0.174 KA relative to UGCAUGU; that for B6, 0.0884 KA relative to UGCAUGU.
Turning to B7, the binding signal was 0.116 KA relative to UGCAUGU.
Consider B8, for which the binding signal was 0.0799 KA relative to UGCAUGU.
As to B9, the binding signal was 0.129 KA relative to UGCAUGU.
The figure for B10 is 0.211 KA relative to UGCAUGU; for B11 it is 0.415 KA relative to UGCAUGU; for B12 it is 0.147 KA relative to UGCAUGU.
For B13, the binding signal was 0.39 KA relative to UGCAUGU.
B14: the binding signal is 0.53 KA relative to UGCAUGU.
Take B15: the binding signal is 0.238 KA relative to UGCAUGU.
With B16, the binding signal was 0.0812 KA relative to UGCAUGU.
For B17, the binding signal was 0.111 KA relative to UGCAUGU.
Regarding B18, the binding signal is 0.199 KA relative to UGCAUGU.
The result for B19 reads 0.175 KA relative to UGCAUGU; that for B20, 0.84 KA relative to UGCAUGU; that for B21, 0.0521 KA relative to UGCAUGU.
With B22, the binding signal is 0.121 KA relative to UGCAUGU.
Take B23: the binding signal is 0.0754 KA relative to UGCAUGU.
With B24, the binding signal is 0.0724 KA relative to UGCAUGU.
The result for B25 reads 0.226 KA relative to UGCAUGU.
The figure for B26 is 0.149 KA relative to UGCAUGU; for B27 it is 0.347 KA relative to UGCAUGU.
B28: the binding signal is 0.576 KA relative to UGCAUGU.
The figure for B29 is 0.183 KA relative to UGCAUGU; for B30 it is 0.472 KA relative to UGCAUGU.
Consider B31, for which the binding signal was 0.168 KA relative to UGCAUGU.
The result for B32 reads 0.538 KA relative to UGCAUGU; that for B33, 0.242 KA relative to UGCAUGU.
